Test results as given in the supplement of paper PMC6522484.
± gives the standard deviation of the averaged measurements.

System: DLD1
Test: TCF/Wnt firefly luciferase reporter signal relative to plate median (fraction of plate median); higher = higher Wnt reporter signal
Conditions: 10 µM; treatment time 24 h; reporter: TCF4/Wnt
Method in brief: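 Colorectal cancer cell lines carrying stably transduced lentiviral TCF/Wnt firefly luciferase reporters (7TFP or TCF4/Wnt) were plated in 384-well plates and treated 24 h later with kinase inhibitor library compounds at a final 10 µM for 24 h. Firefly luciferase or CellTiterGlo luminescence was read on parallel plates with a Tecan F500 reader. Signals were normalised per well to the plate median in webcellHTS2 (additive, no log transformation), and values are the mean of two independent replicates.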

Q: Which “TCF/Wnt firefly luciferase reporter signal” value does the source give for O=C(O)c1ccc(Nc2ncc3c(n2)-c2ccc(Cl)cc2C(c2c(F)cccc2F)=NC3)cc1 here?
A: 1.11 ± 0.042

Q: With O=C(c1ccc(/C=C/c2n[nH]c3ccccc23)cc1)N1CCNCC1 as the compound, how does the “TCF/Wnt firefly luciferase reporter signal” value read?
A: 1.46 ± 0.65

Q: Cc1[nH]c(/C=C2\C(=O)Nc3ccc(S(=O)(=O)N(C)c4cccc(Cl)c4)cc32)c(C)c1C(=O)N1CCN(C)CC1 was tested. Which “TCF/Wnt firefly luciferase reporter signal” value did it give?
A: 0.954 ± 0.14

Q: How did the “TCF/Wnt firefly luciferase reporter signal” value turn out when Nc1cc(C(F)(F)F)c(-c2cc(N3CCOCC3)nc(N3CCOCC3)n2)cn1 was run?
A: 0.75 ± 0.071

Q: For COC(=O)Nc1ccc(-c2nc(N3CCOCC3)c3cnn(C4CCN(Cc5cccnc5)CC4)c3n2)cc1, which “TCF/Wnt firefly luciferase reporter signal” value is on record?
A: 0.632 ± 0.04

Q: How did the “TCF/Wnt firefly luciferase reporter signal” value turn out when Fc1cc(-c2cccc3ncc(-c4cnn(C5CCNCC5)c4)nc23)cc(F)c1CN1CCOCC1 was run?
A: 1.02 ± 0.089

Q: How did the “TCF/Wnt firefly luciferase reporter signal” value turn out when COCC(=O)NC/C=C/c1ccc2ncnc(Nc3ccc(Oc4ccc(C)nc4)c(C)c3)c2c1 was run?
A: 1.19 ± 0.17

Q: COc1cc2ncnc(Nc3cccc(Br)c3)c2cc1OC was tested. Which “TCF/Wnt firefly luciferase reporter signal” value did it give?
A: 0.58 ± 0.13

Q: Which “TCF/Wnt firefly luciferase reporter signal” value does the source give for Nc1ccc(-c2ccc3ncc4ccc(=O)n(-c5cccc(C(F)(F)F)c5)c4c3c2)cn1 [Torin 2] here?
A: 0.523 ± 0.032

Q: Oc1cccc(-c2nc(N3CCOCC3)c3oc4ncccc4c3n2)c1 was tested. Which “TCF/Wnt firefly luciferase reporter signal” value did it give?
A: 0.954 ± 0.093

Q: For Cc1cccc(-c2[nH]c(C(C)(C)C)nc2-c2ccc3nccnc3c2)n1, which “TCF/Wnt firefly luciferase reporter signal” value is on record?
A: 1.03 ± 0.12

Q: How did the “TCF/Wnt firefly luciferase reporter signal” value turn out when Cc1ncc(-c2ccnc(Nc3ccc(S(C)(=O)=O)cc3)n2)n1C(C)C was run?
A: 0.277 ± 0.063

Q: For CN1CCN(c2nc(C3=C(c4c[nH]c5ccccc45)C(=O)NC3=O)c3ccccc3n2)CC1 [Sotrastaurin (AEB071)], which “TCF/Wnt firefly luciferase reporter signal” value is on record?
A: 1.52 ± 0.28

Q: With C[C@@H](N)[C@H]1CC[C@H](C(=O)Nc2ccncc2)CC1 as the compound, how does the “TCF/Wnt firefly luciferase reporter signal” value read?
A: 1.32 ± 0.057

Q: For CC(C)(C)c1cc(/C=C(\C#N)C(N)=S)cc(C(C)(C)C)c1O [Tyrphostin AG 879 (AG 879)], which “TCF/Wnt firefly luciferase reporter signal” value is on record?
A: 1.04 ± 0.042

Q: c1cncc(CN2CCC(n3ncc4c(N5CCOCC5)nc(-c5ccc6[nH]ccc6c5)nc43)CC2)c1 was tested. Which “TCF/Wnt firefly luciferase reporter signal” value did it give?
A: 0.607 ± 0.042

Q: For CCS(=O)(=O)c1cccc(-c2cc(C(=O)NC3CCN(C)CC3)c(C)c3[nH]c4ncc(C)cc4c23)c1, which “TCF/Wnt firefly luciferase reporter signal” value is on record?
A: 1.215 ± 0.0071

Q: For COC(=O)c1ccc2c(C(=Nc3ccc(N(C)C(=O)CN4CCN(C)CC4)cc3)c3ccccc3)c(O)[nH]c2c1 [BIBF1120 (Vargatef)], which “TCF/Wnt firefly luciferase reporter signal” value is on record?
A: 1.03 ± 0.18

Q: With C#Cc1cccc(Nc2ncnc3cc(OCCOC)c(OCCO)cc23)c1 [OSI-420 (Desmethyl Erlotinib)] as the compound, how does the “TCF/Wnt firefly luciferase reporter signal” value read?
A: 0.927 ± 0.12

Q: Cc1csc(-c2nnc(Nc3ccc(Oc4ncccc4-c4ccnc(N)n4)cc3)c3ccccc23)c1 was tested. Which “TCF/Wnt firefly luciferase reporter signal” value did it give?
A: 0.866 ± 0.13

Q: For CCc1cc(Nc2nccc(-c3c(-c4ccc(OC)c(C(=O)Nc5c(F)cccc5F)c4)nc4ccccn34)n2)c(OC)cc1N1CCC(N2CCN(S(C)(=O)=O)CC2)CC1, which “TCF/Wnt firefly luciferase reporter signal” value is on record?
A: 0.977 ± 0.047

Q: With CN1CCN(c2ccc3nc(-c4c(N)c5c(F)cccc5[nH]c4=O)[nH]c3c2)CC1 [Dovitinib (TKI-258)] as the compound, how does the “TCF/Wnt firefly luciferase reporter signal” value read?
A: 1.3 ± 0.092

Q: How did the “TCF/Wnt firefly luciferase reporter signal” value turn out when c1ccc2c(-c3cnn4cc(-c5ccc(N6CCNCC6)cc5)cnc34)ccnc2c1 was run?
A: 1.08 ± 0.18

Q: With O=C1NC(=O)/C(=C\c2ccc3nccnc3c2)S1 as the compound, how does the “TCF/Wnt firefly luciferase reporter signal” value read?
A: 1.48 ± 0.021

Q: With COc1cc2nccc(Oc3ccc(NC(=O)NC4CC4)c(Cl)c3)c2cc1C(N)=O [E7080 (Lenvatinib)] as the compound, how does the “TCF/Wnt firefly luciferase reporter signal” value read?
A: 1.2 ± 0.05

Q: Which “TCF/Wnt firefly luciferase reporter signal” value does the source give for CC(C)(C)c1cnc(CSc2cnc(NC(=O)C3CCNCC3)s2)o1 here?
A: 1.06 ± 0.92

Q: For CCS(=O)(=O)Nc1ccc2c(c1)/C(=C(/Nc1ccc(CN3CCCCC3)cc1)c1ccccc1)C(=O)N2 [Hesperadin], which “TCF/Wnt firefly luciferase reporter signal” value is on record?
A: 0.902 ± 0.11

Q: With CNC(=O)c1cc(Oc2ccc(NC(=O)Nc3ccc(Cl)c(C(F)(F)F)c3)c(F)c2)ccn1 [Regorafenib (BAY 73-4506)] as the compound, how does the “TCF/Wnt firefly luciferase reporter signal” value read?
A: 0.7185 ± 0.005

Q: CCc1cc2c(cc1N1CCC(N3CCOCC3)CC1)C(C)(C)c1[nH]c3cc(C#N)ccc3c1C2=O was tested. Which “TCF/Wnt firefly luciferase reporter signal” value did it give?
A: 1.05 ± 0.12

Q: Which “TCF/Wnt firefly luciferase reporter signal” value does the source give for CCC[C@H](NC(=O)/C(C#N)=C/c1cccc(Br)n1)c1ccccc1 here?
A: 0.0661 ± 0.016

Q: With COc1cc2c(Nc3ccc(NC(=O)c4ccccc4)cc3)ncnc2cc1OCCCN1CCOCC1 as the compound, how does the “TCF/Wnt firefly luciferase reporter signal” value read?
A: 1.19 ± 0.2

Q: Which “TCF/Wnt firefly luciferase reporter signal” value does the source give for O=C(NOCC(O)CO)c1cc(Br)c(F)c(F)c1Nc1ccc(I)cc1F (stereo not given) here?
A: 1.47 ± 0.16

Q: Which “TCF/Wnt firefly luciferase reporter signal” value does the source give for O=C(NC1CCNCC1)c1n[nH]cc1NC(=O)c1c(Cl)cccc1Cl here?
A: 0.797 ± 0.67

Q: Which “TCF/Wnt firefly luciferase reporter signal” value does the source give for CC[C@H](Nc1ncnc2[nH]cnc12)c1nc2cccc(F)c2c(=O)n1-c1ccccc1 here?
A: 0.788 ± 0.024

Q: C=CC(=O)Nc1ccc2ncnc(Nc3ccc(OCc4cccc(F)c4)c(Cl)c3)c2c1 was tested. Which “TCF/Wnt firefly luciferase reporter signal” value did it give?
A: 0.879 ± 0.2

Q: Which “TCF/Wnt firefly luciferase reporter signal” value does the source give for COc1ccc(COc2cc3oc(=O)c4cc(C(C)O)ccc4c3cc2OC)cc1 (stereo not given) [Palomid 529] here?
A: 1.16 ± 0.099

Q: For O=C(Nc1c[nH]nc1-c1nc2ccc(CN3CCOCC3)cc2[nH]1)NC1CC1, which “TCF/Wnt firefly luciferase reporter signal” value is on record?
A: 1.575 ± 0.0071

Q: For CCCCCCCCCCCCc1ccc(S(=O)(=O)Nc2nncs2)cc1, which “TCF/Wnt firefly luciferase reporter signal” value is on record?
A: 1.14 ± 0.18

Q: With O=C1NC(=O)C(c2ccccc2[N+](=O)[O-])=C1Nc1ccc(O)c(Cl)c1 as the compound, how does the “TCF/Wnt firefly luciferase reporter signal” value read?
A: 1.85 ± 0.45

Q: Which “TCF/Wnt firefly luciferase reporter signal” value does the source give for CNC(=O)c1cc(Oc2ccc(NC(=O)Nc3cc(C(C)(C)C)nn3-c3ccc4ncccc4c3)c(F)c2)ccn1 [DCC-2036 (Rebastinib)] here?
A: 0.755 ± 0.047
